Screening data deposited in PubChem by National Center for Advancing Translational Sciences (NCATS).
An excerpt weighted towards active compounds, which were near 5.3% of everything screened.
Coupling enz: qHTS Assay for Inhibitors of Fructose-1,6-bisphosphate Aldolase from Giardia Lamblia: Coupling assay counterscreen | coupling enzyme system counterscreen, AmpLite Red fluorescence | activity change, negative = inhibition, % at 58.2 µM, hits read low | 290,000 compounds, 0.67% hits; in the data active = activity change below about -30%
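Counterscreen of the coupled detection system alone, without aldolase: glyceraldehyde-3-phosphate coupling enzymes plus AmpLite Red readout. Compounds at 57.5 uM final, 10 min RT preincubation, 20 min RT reaction, fluorescence 525/598 nm.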
Tau ThT inhib: qHTS for Inhibitors of Tau Fibril Formation, Thioflavin T Binding; Microtubule-associated protein tau (Homo sapiens), P10636; recombinant tau K18 P301L, heparin-induced fibrillization, ThT fluorescence; Potency, µM (series often up to 57.4 µM), for the others: at the highest dose activity, negative = inhibition, most hits filed as inhibitors; 270,000 compounds, 2.1% hits; AID 1460, 2008; also: potency is read from the fitted curve at half-maximal effect; nearly all actives have a fitted effect of over 55% in size
Target sequence (P10636 561-689 P618L limits assumed): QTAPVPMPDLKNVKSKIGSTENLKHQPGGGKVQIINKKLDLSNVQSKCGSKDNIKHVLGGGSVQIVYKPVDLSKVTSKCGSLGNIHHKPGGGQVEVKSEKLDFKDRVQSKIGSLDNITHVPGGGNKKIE
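K18 P301L tau (15 uM + 0.24 uM Alexa 594-tagged), heparin 20 uM, NaOAc pH 7, 6 h 37 C; ThT 30 uM, 1 h RT, ex 450/em 510 nm.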
Sfp PPTase inh: qHTS Assay for Inhibitors of Bacillus subtilis Sfp phosphopantetheinyl transferase (PPTase); Biochemical Sfp PPTase activity, qHTS; AID 1490, 2009; 4'-phosphopantetheinyl transferase ffp (Bacillus subtilis), Q9F4F7; Potency, µM, for the others: largest response in the series, negative = inhibition, actives largely listed as inhibitors; 310,000 compounds, 3.5% hits;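 also: the enzyme is Sfp with the accession as filed and its product quenches rhodamine fluorescence; potency is read from the fitted curve at half-maximal effect; 0% = enzyme reaction without inhibitor and -100% = no enzyme wells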
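After 15 min at room temperature with compound, 15 nM Sfp received 5 uM rhodamine-CoA plus 12.5 uM BHQ-2-ybbR (50 mM Hepes pH 7.6, 10 mM MgCl2). Rate came from the fluorescence difference over 30 min, ex 525/em 598 nm.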
JMJD2E inh: qHTS Assay for Inhibitors of Human Jumonji Domain Containing 2E (JMJD2E); Lysine-specific demethylase 4E (Homo sapiens), B2RXH2; 230,000 compounds, 1.6% hits; JMJD2E catalytic domain, FDH-coupled NADH fluorescence (FDH is formaldehyde dehydrogenase); Potency, µM (highest dose often 57.1 µM), without a hit: at the highest dose activity change, negative = inhibition, hits mostly inhibitors; active = well fitted inhibition curve with a large enough effect, not every such curve was filed as active; inconclusive = small, poorly fitted or top-dose-only effect, or another doubt; inactive = no such curve, though single readings can be large or run the other way;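 also: potency is read from the fitted curve at half-maximal effect; 0% = wells with enzyme and -100% = buffer wells without enzyme; nearly all actives have a fitted effect of over 50% in size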
Target sequence (B2RXH2 1-337 limits assumed): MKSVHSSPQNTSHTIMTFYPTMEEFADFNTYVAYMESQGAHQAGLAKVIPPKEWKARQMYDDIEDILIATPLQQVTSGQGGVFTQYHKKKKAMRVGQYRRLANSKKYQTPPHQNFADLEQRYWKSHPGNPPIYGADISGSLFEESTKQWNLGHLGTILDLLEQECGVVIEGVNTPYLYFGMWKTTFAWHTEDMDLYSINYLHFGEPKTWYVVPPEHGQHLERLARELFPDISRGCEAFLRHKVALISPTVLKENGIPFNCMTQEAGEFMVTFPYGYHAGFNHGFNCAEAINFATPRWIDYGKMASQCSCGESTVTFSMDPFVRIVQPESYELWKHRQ
Tau fluor counter: Counterscreen qHTS for Inhibitors of Tau Fibril Formation, Fluorescence Polarization | Potency, µM (top dose mostly 57.7 µM), without a hit: top-dose activity change, negative = decrease | 280,000 compounds, 0.93% hits | tau K18 P301L Alexa594 fluorescence, heparin fibrillization; also: potency is read from the fitted curve at half-maximal effect; nearly all actives have a fitted effect of over 55% in size
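Human tau K18 P301L (15 uM unlabeled, 0.24 uM Alexa 594-labeled) in 100 mM sodium acetate pH 7 with 20 uM heparin, 6 hr at 37 C. ThT 30 uM added, 1 hr ambient; Alexa 594 FP and total fluorescence read at 555/632 nm.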
Tau fibril FP: qHTS for Inhibitors of Tau Fibril Formation, Fluorescence Polarization | Potency, µM (titrated, usually from 57.7 µM), for the others: at the highest dose activity, negative = inhibition, usual class: inhibitors | K18 P301L tau heparin fibrillization, Alexa594 FP, 6 h | 280,000 compounds, 0.39% hits | Microtubule-associated protein tau (Homo sapiens), P10636; also: potency is read from the fitted curve at half-maximal effect; nearly all actives have a fitted effect of over 55% in size
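Recombinant K18 P301L […], labeled with Alexa 594 at 0.24 uM over 15 uM unlabeled; heparin inducer 20 uM final; 37 C, 6 hr; FP endpoint.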
* hit, by the source's call; ? = inconclusive; / = no result given; ! = a repeat was not active; [ ] = another dose, or the depositor's remark. Unless noted, calls follow the shape of the dose curve; as a rule, active = well fitted curve in the direction sought with a large enough effect; inconclusive = small, poorly fitted or top-dose-only effect, or another doubt; inactive = no such curve, though single readings can be large; an effect the other way counts as inactive or inconclusive. Unless noted, % is scaled to controls: 0 for no effect and ±100 for the full control effect.

SMILES	Coupling enz	Tau ThT inhib	Sfp PPTase inh	JMJD2E inh	Tau fluor counter	Tau fibril FP
COc1ncc2nc(C)c(=O)n(CCC#N)c2n1	3	/	15%	/	/	/
CCOc1ccc(CN(C(=O)/C=C/c2ccco2)C2CCS(=O)(=O)C2)cc1 (centres undefined)	1	/	?	/	/	/
COC(=O)C(=O)/C=C(\O)c1ccc(C)cc1	9	22µM*	?	?	?	?
NC(=O)[C@@H]1[C@@H]2C(=O)N(c3ccc(F)cc3)C(=O)[C@@H]2[C@H]2C=Cc3ccccc3N21	-20	14µM*	56µM*	?	-25%	?
CC1=CC(=NOC(=O)/C=C/c2ccccc2)C=C(C)C1=O	-45*	22µM*	-19%	0%	-28%	?
COc1ccc(-c2nc(C)c(C(C)=O)n2O)cc1	-1	0%	-9%	-2%	1%	-1%
CCOC(=O)c1ccc2c(c1)nc(SCC(=O)N1CCCCC1)n2CC	1	?	10%	-16%	-8%	4%
CCOC(=O)c1oc2ccccc2c1CSc1nnnn1-c1ccc(C)cc1	0	-20%	3%	4%	?	-6%
COc1ccccc1CCNC(=O)CCSc1nc(-c2ccco2)cc(C(F)(F)F)n1	1	-5%	56µM*	6%	-12%	-1%
O=C(CS(=O)(=O)c1cccc2nsnc12)Nc1ccc(F)cc1F	/	1%	/	/	-4%	2%
O=C1CCCC=C1[C@H](O)c1ccc([N+](=O)[O-])cc1	2	-5%[11.5 µM]	1%	/	-8%[11.6 µM]	-4%[11.6 µM]
COCCSc1ccccc1C(=O)Nc1cc(C)on1	-14	-2%	32µM*	?	-2%	-3%
Cn1c(-c2ccco2)n[nH]c1=S	1	3%	-14%	?	4%	7%
O/C(=C\c1nc2ccccc2nc1/C=C(\O)c1ccccc1)c1ccccc1	-48*	?	40µM*	18%	-8%	3%
CN(C)c1ncc2nc(-c3ccc(Cl)cc3)c(=O)n(-c3ccccc3)c2n1	3	/	-2%	/	/	/
O=C(Cn1c(=O)n(Cc2ccc(C(=O)NCc3ccccc3Cl)cc2)c(=O)c2ccccc21)Nc1ccc(F)c(Cl)c1	/	-2%	/	/	-17%	14µM*
COc1cc2nc(=S)n(CCCN3CCOCC3)c(N)c2cc1OC	0	-1%	50µM*	-27%	5%	7%
CC1(C)C[C@](C)(C(=O)c2ccccc2)C=C1c1ccccc1	4	-4%	-17%	-3%	-6%	2%
Cc1ccc(N=Nc2c(N)n[nH]c2N)cc1	0	/	10%	/	/	/
COc1ccc2c(c1)O[C@@H](c1cccc(C(F)(F)F)c1)[C@H](OC(=O)NC1CCCC1)C2=O	4	-9%	-9%	7%	-11%	2%
CN1/C(=C/C2CC(=O)N(c3ccc([N+](=O)[O-])cc3)C2=O)C(C)(C)c2ccccc21 (centres undefined)	3	14µM*	45µM*	-13%	?	-1%
CCOC(=O)Cc1csc(NC(=O)NC2(C(F)(F)F)Oc3ccccc3O2)n1	-7	?	45µM*	?	?	?
COC(=O)c1ccccc1NC(=O)CSc1[nH]c(=O)cc(C)c1C#N	7	-17%	20%	-8%	-9%	7%
CCOc1cccc2sc(NN)nc12	-4	20µM*	-81%	?	14µM*[quencher]	?
O=C(NCCN1CCOCC1)c1ccc2c(c1)N(Cc1c(F)cccc1Cl)C(=O)c1ccccc1S2	3	-1%	-6%	-5%	-17%	3%
SMILES	Coupling enz	Tau ThT inhib	Sfp PPTase inh	JMJD2E inh	Tau fluor counter	Tau fibril FP
C=CCSc1nc2ccccc2n1C(=O)/C=C/c1ccc(OC)c(OC)c1	0	14µM*	28µM*	?	-20%	?
NS(=O)(=O)c1ccc(N/N=C/c2ccc(O)c(O)c2O)c([N+](=O)[O-])c1	-46*	2µM*	4µM*	2.8µM*	2µM*[quencher]	5µM*
COc1ccc(CN(C(=O)/C=C/c2ccco2)C2CCS(=O)(=O)C2)cc1OC (centres undefined)	1	/	50µM*	/	/	/
Cc1ccc(S(=O)(=O)NNC(=O)Nc2ccccc2F)c(C)c1	/	/	12%	/	/	/
O=C(NNC(=O)c1cccnc1SCc1cccc([N+](=O)[O-])c1)c1ccccn1	-1	-5%	2%	10µM*	-17%	?
CCc1ccc(Nc2cc(C(=O)NCCCN(C)c3ccccc3)c3ccccc3n2)cc1	/	-8%	/	/	?	1%
Cc1cc2ncc(-c3ccccc3)nc2cc1C	0	-23%	5%	/	-12%	-7%
COc1cc(/C=N/NC(=O)c2sc(N)c(C#N)c2C)cc(Br)c1O	0	4.5µM*	5%	?	?	14%
O=C(Nc1cccc(C(=O)Nc2ccc(S(=O)(=O)O)c3cc(S(=O)(=O)O)cc(S(=O)(=O)O)c23)c1)Nc1cccc(C(=O)Nc2ccc(S(=O)(=O)O)c3cc(S(=O)(=O)O)cc(S(=O)(=O)O)c23)c1	15	-1%	45µM*!	7%	-7%	?
COc1ccccc1NC(=O)CCCCCN1C(=O)c2cccc([N+](=O)[O-])c2C1=O	2	/	-5%	/	/	/
CCOc1ccc(C2CC(=O)NC(NC(=O)c3cccc(Cl)c3)=N2)cc1 (centres undefined)	/	10%	/	/	-7%	-2%
C[C@H](NC(=O)c1[nH]cnc1C(=O)Nc1ccc(Cl)cc1)C(=O)OC(C)(C)C	-4	10%	22%	1%	?	25µM*
Cc1ccc2nc(Cl)c3cc(C(=O)NCCCN(C)Cc4ccccc4)sc3c2c1	/	-5%	/	/	-27%	?
Cc1ccnc(Nc2nc(-c3ccc(O)c(O)c3)cs2)c1	-3	/	50µM*	/	/	/
CCCCC/C=C\C=C\[C@H](O)CCCCCCCC(=O)O	/	-3%	24%	/	1%	3%
COC(=O)C1=C[C@@H](C(=O)OC)C2C3=C(C(=O)[C@]2(CC(C)C)NC(=O)c2ccccc2)[C@H](C)n2c(=O)n(C)c(=O)n2[C@@H]3C1 (some centres undefined)	-1	/	19%	/	/	/
C=C1C(=O)[C@@]23[C@H](O)C[C@@H]4C(C)(C)CC[C@H](O)[C@]4(C)[C@@H]2C[C@H](O)[C@@H]1[C@H]3O	7	-16%	45µM*	-2%	-6%	-7%
C/C=C\C=C/C(=O)Nc1cccc(C2=NOC3(C2)C[C@@H](C(N)=O)N(C(=O)c2ccc(Cl)cc2)C3)c1 (some centres undefined)	5	1%	7.1µM*	?	-1%	-1%
CCN1CCN(CCCNC(=O)Cn2c(-c3cccs3)cc3cc(F)ccc32)CC1	/	-4%	/	/	-6%	-2%
O=C(Nc1ccc2snnc2c1)Nc1cccc2ccccc12	-4	0%	-28%	-23%	7.9µM*[quencher]	25µM*
Cc1occc1C(=O)n1cnc2ccccc21	-3	7%	-12%	11%	5%	-4%
